Laboratory results as given in publication PMC4336329 (PLoS ONE, 2015).
Out of some 310,000 compounds screened, about 14,000 (4.5%) showed an effect of 50% or more. Effects have a minus sign here. The entries come from a sample that favours strong results as a whole.

molecular target: human ether-à-go-go-related gene (hERG) potassium channel (human, UniProt Q12809); test: primary screen, population patch clamp on CHO cells stably expressing hERG; higher = less effect of the substance
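Note: peak tail current of the secondary pulse compared with the same well before compound.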

Chain of human ether-à-go-go-related gene (hERG) potassium channel (Q12809 whole entry, looked up): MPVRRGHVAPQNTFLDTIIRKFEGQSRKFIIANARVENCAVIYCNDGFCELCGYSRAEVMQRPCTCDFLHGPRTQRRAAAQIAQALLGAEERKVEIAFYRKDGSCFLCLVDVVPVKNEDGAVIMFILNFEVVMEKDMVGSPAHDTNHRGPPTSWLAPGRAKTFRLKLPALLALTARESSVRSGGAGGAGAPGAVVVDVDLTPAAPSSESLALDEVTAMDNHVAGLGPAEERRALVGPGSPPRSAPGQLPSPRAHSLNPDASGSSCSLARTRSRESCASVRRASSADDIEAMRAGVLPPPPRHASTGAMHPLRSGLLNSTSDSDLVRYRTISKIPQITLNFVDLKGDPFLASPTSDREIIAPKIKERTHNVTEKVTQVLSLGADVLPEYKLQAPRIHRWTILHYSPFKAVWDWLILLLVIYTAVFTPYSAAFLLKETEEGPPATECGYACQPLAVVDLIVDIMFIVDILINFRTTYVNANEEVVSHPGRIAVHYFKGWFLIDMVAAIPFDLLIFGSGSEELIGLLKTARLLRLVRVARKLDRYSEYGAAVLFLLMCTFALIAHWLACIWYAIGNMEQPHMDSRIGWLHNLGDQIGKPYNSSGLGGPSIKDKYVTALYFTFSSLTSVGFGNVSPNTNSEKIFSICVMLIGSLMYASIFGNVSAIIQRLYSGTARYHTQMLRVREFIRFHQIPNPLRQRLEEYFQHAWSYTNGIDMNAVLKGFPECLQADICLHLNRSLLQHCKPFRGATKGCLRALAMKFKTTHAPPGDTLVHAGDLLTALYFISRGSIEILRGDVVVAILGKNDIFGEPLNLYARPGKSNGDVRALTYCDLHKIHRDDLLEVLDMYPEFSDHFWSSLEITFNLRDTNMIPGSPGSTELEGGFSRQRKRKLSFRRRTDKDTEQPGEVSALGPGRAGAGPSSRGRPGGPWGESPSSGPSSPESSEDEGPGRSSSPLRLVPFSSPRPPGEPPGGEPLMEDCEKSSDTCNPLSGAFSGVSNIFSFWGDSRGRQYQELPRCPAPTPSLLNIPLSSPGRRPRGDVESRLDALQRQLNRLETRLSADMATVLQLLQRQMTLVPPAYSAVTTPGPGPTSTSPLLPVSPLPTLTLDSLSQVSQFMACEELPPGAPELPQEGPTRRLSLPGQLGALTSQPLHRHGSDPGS

Compound	hERG current change (%, negative = inhibition) at 10uM
Fc1ccccc1CN(CCN1CCOCC1)C(=S)Nc1ccccc1Cl	-6.77%
O=c1[nH]c2ccccc2cc1CN(c1ccccc1)S(=O)(=O)c1ccccc1	0.56%
O=[N+]([O-])c1ccccc1NC1CCN(Cc2ccccc2)CC1	-64.4%
O=S(=O)(Nc1ccc(Br)cc1)c1cccc2nonc12	5.71%
COc1ccc(C(=O)NCCCn2ccnc2)cc1.Cl	-5.63%
COc1ccc(CCN(C)C(=O)CCCN2C(=O)c3cccc4cccc(c34)C2=O)cc1OC	-35.5%
CC(C)C[C@H](NC(=O)NCCC1=CCCCC1)C(=O)O	-4.82%
OC(CN1CCN(c2cccc(Cl)c2)CC1)c1ccc(F)cc1 (stereo not drawn)	-47.2%
Cc1ccc(NS(=O)(=O)c2ccc(CCC(=O)NCCCOC(C)C)cc2)cc1	4.27%
CCCCNCc1ccc(OCc2ccc(Cl)nc2)c(OC)c1.Cl	-32.7%
CCN(CC(=O)Nc1ccc2c(c1)OCO2)CC(=O)Nc1ccccc1C(F)(F)F	-14.4%
OC1(c2ccc(Cl)cc2)CCN(Cc2cn[nH]c2-c2ccc(F)cc2)CC1	-68.7%
CCc1[nH]c(=S)c(C#N)c2c1CCCC2	14.9%
Cc1ccccc1CN1CCN(Cc2cc3ccccc3o2)CC1CCO (stereo not drawn)	-6.94%
CCCc1cc(=O)oc2cc(C)cc(OCC(=O)NCCCN3CCOCC3)c12	-7.61%
O=S(=O)(NC1CCCCC1)c1cccc(-c2nnc(-c3ccccc3)o2)c1	-36.4%
Cc1nc(C(=O)Nc2ccc(Cl)cc2)nn1-c1ccc([N+](=O)[O-])cc1	-58.6%
Cc1ccc(OCCSc2nnc(NC(=O)c3ccco3)s2)cc1	-1.66%
CCN(CC(=O)NCc1ccc(Cl)cc1)C(=O)COc1ccc(Cl)cc1Br	-67.7%

Compound	hERG current change (%, negative = inhibition) at 10uM
Nc1c(C(=O)C2CC2)sc2nc(-c3ccccc3)cc(C(F)(F)F)c12	18.8%
CC(=O)Nc1nc2ccccc2[nH]1	-0.326%
CC(C)(C)n1cnc2cc(NCc3ccc(Br)cc3)ccc21	-69.2%
CCOc1ncccc1C(=O)Nc1cccc(S(=O)(=O)N2CCCCC2)c1	-7.03%
O=C(NC(c1ccccc1)C(Cl)(Cl)Cl)c1ccccc1 (stereo not drawn)	-11.3%
CCC(C(=O)NC1CC1)n1nc(C)c2c(C)n(-c3ccc(C)cc3)nc2c1=O (stereo not drawn)	-62%
CCc1c(C)c2cc(Cl)c(O)c(CN(CC)CC)c2oc1=O	0.288%
CC(C)CCN1CCN(Cc2cnc(-c3ccccc3)s2)CC1CCO (stereo not drawn)	-56.6%
Cc1ccccc1C(=O)N1CCN(c2ccc(NC(=O)c3ccco3)cc2)CC1	5.43%
CC(C)C(=O)Nc1ccc(Sc2ccc(F)cc2)cc1	-3.48%
COc1cc(CC(=O)N2CCC(n3nccc3NC(=O)C3CC3)CC2)cc(OC)c1OC	12.8%
O=C(NCc1nnc2c3ccccc3c(-c3ccccc3)nn12)c1ccc(Cl)cc1	-52.4%
CCOC(=O)c1cnc2c(ccc3ccccc32)c1NCCCN(C)C	-47%
COC(=O)c1ccccc1C(=O)N1CCCC(CNC(=O)c2ccc(F)cc2)C1 (stereo not drawn)	11.2%
O=C(CN1CCN(c2ccc(Cl)cc2)CC1)Nc1cccc(F)c1	-3.54%
Cc1cc(Cl)ccc1OCC(=O)Nn1c(C)ccc1C	3.73%
CS(=O)(=O)O.Clc1cccc2c1Sc1ccccc1CC2N1CCNCC1 (stereo not drawn)	-72.4%
OCc1ccccc1SSc1ccccc1CO	14.5%
CCN1C(=O)c2ccc(C(=O)O)cc2C1=O	9.2%

Compound	hERG current change (%, negative = inhibition) at 10uM
COc1ccc(OC)c(NC(=O)C2CC(=O)N(c3ccc(Br)cc3)C2)c1 (stereo not drawn)	-33.6%
CN(CC(=O)Nc1ccccc1Cl)C(=O)COC(=O)c1ccc(C(F)(F)F)cc1	-9.53%
Cn1c(N)c(C(=O)COC(=O)CSc2ccccc2)c(=O)n(C)c1=O	-33.6%
Nn1c(SCC(=O)N2CCN(S(=O)(=O)c3ccccc3)CC2)nnc1-c1cccs1	-10.1%
CCOC(=O)N1CCN(c2ccc(C(=O)CC)cc2F)CC1	-9.37%
O=C(CSc1ccc2nnc(-c3cccnc3)n2n1)Nc1ccccc1	-17.8%
O=C(Nc1ccc(Nc2ccncc2)cc1)c1ccc([N+](=O)[O-])cc1	-59.5%
O=C(Nc1ccc(OCC(F)(F)C(F)F)c(C(F)(F)F)c1)c1ccccc1O	9.65%
C=CCc1ccccc1OCC(O)CNC(C)C.Cl (stereo not drawn)	-33.3%
Cc1c(C(=O)N(Cc2ccccc2)C2CCS(=O)(=O)C2)oc2ccccc12 (stereo not drawn)	-38.5%
COc1cc(/C=C/c2ccc3cccc(OC)c3n2)c(O)c([N+](=O)[O-])c1	9.97%
Cc1ncc2c(c1OC(=O)c1ccccc1)COC(C)(C)OC2	-6.46%
FC(F)(F)c1cccc(Cc2noc(CN3CCC(N4CCCCC4)CC3)n2)c1	-74.7%
Cc1ccc(-c2nnc(-c3cc(C)on3)o2)cc1	19.6%
Cc1ccc(CC(=O)NCc2ccc3c(c2)OCO3)cc1	2.24%
CCCN(CC(=O)Nc1ccccc1OC)C(=O)c1ccc(S(=O)(=O)Nc2ccccc2)cc1	-53.4%
N#Cc1ccc(S(=O)(=O)N2CCC(N3CCCCC3)CC2)cc1	-58.3%
O=C(Nc1ccccc1)c1ccco1	15%
O=C(COC(=O)c1ncc(Cl)c(Cl)c1Cl)NCc1ccccc1	2.42%
